Compound activity as filed in PubChem.
Hits are enriched below; roughly 21% of the tested compounds scored in any of these assays.
DT40 TDP1 no CPT = qHTS for Inhibitors of human tyrosyl-DNA phosphodiesterase 1 (TDP1): qHTS in cells in absence of CPT. DT40 Tdp1-/- hTDP1 cells, no CPT, ATP luminescence, 48 h. Potency, µM (titrated, usually from 46.2 µM), inactives show at the highest dose activity change, negative = growth inhibition, actives largely listed as inhibitors. 15% of 420,000 active. AID 686978, 2013; further: potency means the concentration at half of the fitted maximal effect; on the % scale 0 is the no-effect control and ±100 the full control effect; nearly all actives have a fitted effect of over 55% in size
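Seeded 400 DT40-hTDP1 cells/well (vehicle DMSO, no 20 nM CPT); pinned compounds; ≥48 hr at 37 °C; CellTiter-Glo luminescence as viability measure.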
IL-1B inflam inh = inflammasome signaling inhibition, IL-1 beta readout; THP-1 LPS/ATP IL-1B secretion, AlphaLISA, 16 h; hits give low values; activity change, % at 57.5 µM; 4.7% of 360,000 active; AID 743279; in the data active means activity change below about -50%; inconclusive means mostly about -30% to -49%; further: on the % scale 0 is the no-effect control and ±100 the full control effect
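THP-1 cells pretreated 1 hr with compounds (up to 57.5 uM final), then stimulated with LPS (250 ng/mL final) plus ATP (1.25 mM final); secreted IL-1B measured by AlphaLISA after 16 hr, decreased signal indicating inhibition.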
DRD3 agonist = agonists of human D3 dopamine receptor. D3R DiscoveRx beta-arrestin cells, luminescence, 90 min. max activation, %. 0.58% of 410,000 active; in the data active means max activation above about 30%; further: 0% is about no effect
Target sequence (P35462 whole entry, looked up): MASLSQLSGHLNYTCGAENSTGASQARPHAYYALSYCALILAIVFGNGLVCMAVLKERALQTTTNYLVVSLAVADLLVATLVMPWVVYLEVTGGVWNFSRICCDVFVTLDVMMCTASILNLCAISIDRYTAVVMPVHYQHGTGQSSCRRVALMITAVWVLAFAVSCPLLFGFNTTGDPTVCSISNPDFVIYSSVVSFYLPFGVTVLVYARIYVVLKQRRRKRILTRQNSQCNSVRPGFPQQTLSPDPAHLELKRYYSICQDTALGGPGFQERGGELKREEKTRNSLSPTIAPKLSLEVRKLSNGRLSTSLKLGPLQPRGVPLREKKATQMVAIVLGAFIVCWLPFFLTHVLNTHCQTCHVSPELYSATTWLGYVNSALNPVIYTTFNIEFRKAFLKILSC
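Agonist mode: compounds and dopamine controls were applied to plated cells for 90 min at 37 degrees C after an overnight attachment at 1500 cells/well. Luminescent read-out followed 30 - 60 minutes at room temperature with DiscoveRx detection reagent.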
ClpP mod = qHTS Assay for Activators of ClpP; ATP-dependent Clp protease proteolytic subunit (Bacillus subtilis (strain 168)), P80244; 1.9% of 340,000 active; purified B. subtilis ClpP, FRET peptide cleavage, 20 min; Potency, µM (doses to about 57.5 µM), for the others: top-dose activity change, negative = active; active means well fitted falling curve with a large enough effect; inconclusive means small, poorly fitted or top-dose-only effect; inactive means no such curve, though single readings can be large or run the other way; further: potency means the concentration at half of the fitted maximal effect; the source files actives as falling curves though it sought activators and does not explain the sign; nearly all actives have a fitted effect of over 65% in size
Target sequence (P80244 whole entry, looked up): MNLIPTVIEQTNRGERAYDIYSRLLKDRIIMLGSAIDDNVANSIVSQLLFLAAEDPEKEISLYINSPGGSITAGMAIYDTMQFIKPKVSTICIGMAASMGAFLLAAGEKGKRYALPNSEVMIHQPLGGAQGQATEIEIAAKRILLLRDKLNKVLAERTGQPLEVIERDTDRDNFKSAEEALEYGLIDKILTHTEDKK
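FRET quenching reversal measured ClpP activation: 10 microg/mL B. subtilis ClpP at pH 8 with the FRET-FV decapeptide, read at 430 nm after 320 nm excitation. The 20-min minus 0-min signal was scaled between DMSO/no-enzyme wells and ADEP (5.8 microM final).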
DT40 TDP1 CPT = growth inhibition of DT40 Tdp1-/-;hTDP1 cells with camptothecin (screen for TDP1 inhibitors) | Potency, µM (top dose mostly 46.2 µM), without a hit: at the top dose activity change, negative = growth inhibition, actives largely listed as inhibitors | 12% of 420,000 active | chicken DT40 Tdp1-/-;hTDP1 cells + 20 nM CPT, ATP luminescence, 48 h | AID 686979; further: potency means the concentration at half of the fitted maximal effect; on the % scale 0 is the no-effect control and ±100 the full control effect; nearly all actives have a fitted effect of over 55% in size
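Chicken DT40 Tdp1-/- cells complemented with human TDP1, 400 cells/well, exposed to compounds plus 20 nM camptothecin for at least 48 h at 37 C; viability read as ATP content by CellTiter-Glo luminescence.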
DRD3 antagonist = D3 dopamine receptor (human) antagonism; P35462; D3R cells, DiscoveRx beta-arrestin luminescence, antagonist mode; hits give low values; max response, negative = inhibition, %; 2.5% of 360,000 active; in the data active means max response below about -50%; inconclusive means no clear call, values can overlap the other calls; further: on the % scale 0 is the no-effect control and ±100 the full control effect
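Cells plated overnight at 1500 cells/well, then exposed to library compounds with dopamine controls for 90 minutes at 37 degrees C. DiscoveRx reagent added for 30–60 minutes at room temperature; luminescence read, quantitative HTS format.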
Numbers without * were called inactive; u = inconclusive; x = not tested or not shown; ! = a repeat was not active. Unless noted, the call rests on the fitted dose curve; in most records, active means well fitted inhibition curve with a large enough effect; inconclusive means small, poorly fitted or top-dose-only effect; inactive means flat fitted curve, though single readings scatter.

SMILES | DT40 TDP1 no CPT | IL-1B inflam inh | DRD3 agonist | ClpP mod | DT40 TDP1 CPT | DRD3 antagonist
CCn1c(CSCc2ccc(F)cc2)nnc1SCC(=O)N1CCN(c2ccccc2)CC1 | 23µM* | u | 2 | 1% | u | 15
Cn1[nH]c(C(F)(F)F)c(C=Nc2ccc(Cl)cc2)c1=O | -4% | -5 | -4 | 1% | -2% | -63*
COC(=O)[C@]1(Sc2ccc(OC)cc2)CC(=O)N[C@@H]1c1ccccc1 | 18µM* | 39 | -2 | -1% | u | -19
O=C(CCNC(=O)Cn1ccc2ccccc2c1=O)NCc1ccc(F)cc1Cl | 14% | 2 | 3 | -6% | -13% | 1
COCC1CCN(C(=O)c2ccc3oc(Cc4ccc(Cl)cc4)nc3c2)C1 (configuration not stated) | u | u | -4 | -4% | u | -11
O=C(NCCCN1CCN(c2ccccc2F)CC1)c1cc2c(s1)-c1ccccc1OC2 | u | x | 1 | 4% | u | x
CCOc1ccc(-c2cc(C(=O)Nc3ccc4c(c3)OCCO4)c3ccccc3n2)cc1 | 10µM* | 5 | 12 | -2% | u | 6
CCN1C[C@@H]2[C@@H]3C(=O)N(C)C(=O)[C@@H]3[C@](Cc3ccccc3)(C1=O)N2C(=O)c1ccc(F)cc1 | 5% | 23 | -20 | -2% | 2% | 22
Cc1ccc(NC(=O)C2(S(=O)(=O)c3ccc(Cl)cc3)CC2)c(Br)c1 | 16µM* | -4 | -11 | x | u | -8
N#C/C(=C1/SC[C@@H](c2ccc(Cl)cc2Cl)S1)n1ccnc1 | 6µM* | x | 4 | x | 4.7µM* | x
CC1CCCC(NC(=O)NC(=O)COC(=O)c2ccc(O)cc2O)C1C (configuration not stated) | u | -12 | 2 | -2% | u | -1
CC(=O)[O][Al][O]C(C)=O | -5% | x | -9 | x | 0% | x
O=S(=O)(Cc1ccc(Cl)cc1)N1CCN(Cc2ccc3c(c2)OCO3)CC1 | -23% | 8 | 2 | x | 8% | 11
O=C(O)c1ccccc1C(=O)Nc1ccccc1 | -2% | -1 | 8 | 1% | 2% | 22
Cc1cccc2sc(NNC(=O)c3cc(=O)c4ccccc4o3)nc12 | u | 24 | 4 | 3% | u | 3
CC(C)c1nc2ccc(C(=O)NCCCN3CCN(c4cccc(Cl)c4)CC3)cc2o1 | 21µM* | x | 16 | -1% | 18µM* | x
CSCCC(NC(=O)c1cccc(C)c1)C(=O)OCN1C(=O)c2ccccc2C1=O (configuration not stated) | -5% | 6 | 1 | -2% | -1% | 6
COc1cc(OC)c(NS(=O)(=O)c2ccc3c(c2)CCCN3C(C)=O)cc1Cl | u | x | 0 | -6% | u | x
COc1ccccc1C(=O)NCCC(=O)N1CCN(c2cccc(C(F)(F)F)c2)CC1 | u | 1 | 0 | 2% | 16µM* | 1
CCCOc1ccc(Nc2cc(C)nc(C)n2)cc1 | u | x | 10 | 1% | 23µM* | x
O=C(CN1C(=O)c2ccccc2C1=O)N1CCN(C(=O)c2ccco2)CC1 | -4% | -6 | -9 | 0% | u | -11
O=C(CN1C2CCCC1CC(NC(=O)C1CCCCC1)C2)Nc1ccccc1C(F)(F)F (configuration not stated) | 15µM* | u | 6 | x | 23µM* | -2
N=c1oc2cc(O)ccc2cc1C(=O)Nc1ccc(F)cc1 | u | -56* | 1 | 3% | u | 13
Cc1cccc(-c2noc(CN(C(=O)c3ccc(Br)o3)C(C)C)n2)c1 | -9% | -5 | 0 | 1% | u | 8
COc1ccc(/C=C2\N=C(SC)NC2=O)cc1 | -14% | -1 | 4 | 0% | 2% | -3
SMILES | DT40 TDP1 no CPT | IL-1B inflam inh | DRD3 agonist | ClpP mod | DT40 TDP1 CPT | DRD3 antagonist
COc1ccc(-c2noc(CCCC(=O)Nc3ccc(C(N)=O)cc3)n2)cc1 | -25% | 40 | 3 | -1% | -24% | 17
CCCN1CNc2c(c(=O)[nH]c(=S)n2CCC(C)(C)C)C1 | 13µM* | x | x | -5% | u | x
N#CC(c1cccc(Cl)c1)c1ccc2c(C(F)(F)F)cc(C(F)(F)F)nc2n1 (configuration not stated) | 1.6µM* | -105* | 9 | -2% | 1.5µM* | 1
COC(=O)CC/C(O)=C1\C(=O)CC(C)(C)CC1=Nc1ccccc1OC | u | 8 | -1 | 1% | 23µM* | 0
C=C1CC2C(CCC3(C)C2CCC3(O)C(C)=O)C2(C)CCC(=O)C=C12 (configuration not stated) | 26µM* | -92* | 13 | 0% | u | 0
N[C@@H](Cc1ccccc1)C(=O)N1CCC(C(=O)NCC(=O)NCC(=O)O)CC1 | 2% | -9 | 0 | 0% | -1% | -22
CC(/C=C\c1ccccc1)=C/C(=O)O | -19% | -19 | 4 | -6% | 8% | -3
Cc1ccc(Nc2nc(N3CCOCC3)nc(N3CCOCC3)n2)cc1 | 18µM* | x | -2 | 1% | 18µM* | 9
CCOC(=O)C1=NN(c2ccccc2)C(=O)/C1=C\c1ccc(N(C)C)cc1 | u | -5 | -3 | -1% | -17% | u
O=c1[nH]c(-c2ccncc2)nc2ccccc12 | u | 17 | -1 | -12% | 21µM* | -18
CCN(CC)C(=O)c1ccc(-c2nnc(Nc3ccc(C(=O)NC)cc3)c3ccccc23)cc1 | u | -25 | 0 | -4% | 15µM* | 14
COc1ccccc1C1CCN(Cc2ccc(Cl)cc2Cl)CC1 | 13% | 18 | -18 | -1% | u | -96*
CC(=O)c1ccc(OCCCOc2cccc3cccnc23)cc1 | u | -70* | -13 | -9% | u | 0
CC(C)NC(=O)N(C)C[C@H]1OCCCC[C@H](C)Oc2ccc(NS(=O)(=O)c3ccccc3)cc2C(=O)N([C@H](C)CO)C[C@H]1C | 4% | 7 | 3 | -3% | -1% | 15
Cc1ccc(NC(=O)COc2ccc(C(=O)c3ccccc3)cc2)c(O)c1 | u | 20 | -18 | 2% | u | -2
C[C@@H]1COC(=O)[C@@H](Cc2ccc(F)cc2)C/C=C\C[C@@H](CC(=O)NCCO)C(=O)N1 | 7% | 41 | 13 | -1% | 1% | 9
CCCCCCCCN1[C@@H](CC(=O)OC)c2cc(F)ccc2S1(=O)=O | 13µM* | 18 | 2 | 1% | u | 16
O=C(C[C@H]1CC[C@H]2[C@@H](COC[C@@H](O)CN2C(=O)c2cnccn2)O1)NCc1ccc(Oc2ccccc2)cc1 | u | 8 | 7 | 1% | u | 30
